# Data taken from PubChem BioAssay (NCATS).
# Inconclusive results are not listed. A call without a number means that no potency is given here. Active and inactive are the calls of the source. Unless noted, calls come from the whole dose curve; as a rule, active = well fitted cell-killing curve with a large enough effect; inconclusive = small, poorly fitted or top-dose-only effect; inactive = flat fitted curve, though single readings scatter.
# Legend:
# [1] = Cell Viability - LYMP2-023 (AID 975);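 note: cellular ATP measured by luciferase luminescence as viability proxy; series mostly up to about 92 µM; nearly all actives have a fitted effect of over 55% in size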
# Procedure, shortened: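 Intracellular ATP, read by CellTiter-Glo luminescence, reports viability after 24 hr compound exposure at 37 C. 2500 lymphoblastoid cells/well (LYMP2-023) seeded 5 hr beforehand; Hill fits give AC50; positive control tetraoctylammonium bromide.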
# [2] = Cell Viability - LYMP2-025 (AID 976); note: series mostly up to about 92 µM
# Procedure, shortened: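 Cytotoxicity read as loss of intracellular ATP (luciferase luminescence) after 24 h compound treatment at 37 C. Uses LYMP2-025 lymphoblastoid cells in 1536-well format; Hill-equation modelling gives AC50; tetraoctylammonium bromide as positive control.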
# [3] = Cell Viability - LYMP2-002 (AID 977); note: series mostly up to about 92 µM
# Procedure, shortened: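 In this qHTS viability screen, 2500 human lymphoblastoid cells per well receive compound for 24 hr at 37 C, and luciferase-based ATP luminescence gives the viability signal. Tetraoctylammonium bromide serves as positive control.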
# [4] = Cell Viability - LYMP2-006 (AID 978); note: series mostly up to about 92 µM; nearly all actives have a fitted effect of over 60% in size
# Procedure, shortened: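 Human lymphoblastoid cells, 2500 per well, were preincubated 5 hr at 37 C, then exposed to compounds for 24 hr at 37 C in complete medium. Viability was read as intracellular ATP by CellTiter-Glo luminescence; AC50 from Hill-equation fits of qHTS concentration-response data.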
# [5] = Cell Viability - LYMP2-007 (AID 979);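 note: cells exposed to compound for 24 h before reading; nearly all actives have a fitted effect of over 60% in size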
# Procedure, shortened: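 AC50 values come from Hill-equation fits of luminescent intracellular ATP (CellTiter-Glo, 30 min, room temperature) following 24 h compound exposure at 37 C. Cells: LYMP2-007 lymphoblastoid line, 2500 per well, in complete culture medium.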
# [6] = Cell Viability - LYMP2-008 (AID 980); note: nearly all actives have a fitted effect of over 60% in size
# Procedure, shortened: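 Cytotoxicity determined from ATP-dependent luciferase luminescence (CellTiter-Glo) following 24 h compound exposure of human lymphoblastoid LYMP2-008 cells at 37 C. Concentration-response data fitted to the Hill equation to give AC50.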
# [7] = Cell Viability - LYMP2-010 (AID 981); note: nearly all actives have a fitted effect of over 55% in size
# Procedure, shortened: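 CellTiter-Glo ATP luminescence measured cytotoxicity after 24 h compound exposure at 37 C. LYMP2-010 cells were seeded at 2500/well, with tetraoctylammonium bromide as control; concentration-response curves gave AC50 values by the Hill equation.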
# [8] = Cell Viability - LYMP2-012 (AID 982);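 note: cellular ATP by luciferase luminescence where a drop means cytotoxicity; cells exposed to compound for one day before reading; nearly all actives have a fitted effect of over 55% in size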
# [9] = Cell Viability - LYMP2-014 (AID 983); note: series mostly up to about 92 µM; nearly all actives have a fitted effect of over 50% in size
# Procedure, shortened: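 Intracellular ATP loss, read by luciferase luminescence, measures acute cytotoxicity after 24 h compound exposure of lymphoblastoid LYMP2-014 cells (2500/well, 37 C). Concentration-response data fitted to the Hill equation for AC50.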
# [10] = Cell Viability - LYMP2-020 (AID 986); note: series mostly up to about 92 µM; nearly all actives have a fitted effect of over 55% in size
# Procedure, shortened: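 Cytotoxicity in qHTS format: luminescent ATP readout from CellTiter-Glo after 24 h compound exposure at 37 C in complete medium. LYMP2-020 lymphoblastoid cells were seeded at 2500/well; concentration-response data fitted to the Hill equation for AC50.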
# [11] = Cell Viability - LYMP2-022 (AID 987); note: nearly all actives have a fitted effect of over 55% in size
# Procedure, shortened: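 Cytotoxicity read as decreased cellular ATP (CellTiter-Glo luminescence, 30 min room temperature) after 24 hours compound exposure of 2500 lymphoblastoid LYMP2-022 cells/well at 37 C. Concentration-response data fitted with standard Hill equation for AC50.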
# [12] = Cell Viability - LYMP2-024 (AID 988); note: nearly all actives have a fitted effect of over 60% in size
# Procedure, shortened: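 Cytotoxicity was taken as a decrease in ATP (CellTiter-Glo luminescence) after 24 hr compound exposure at 37 C of LYMP2-024 lymphoblastoid cells, 2500 cells/well. Concentration-response data were fitted to the Hill equation to give AC50.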
# [13] = Cell Viability - LYMP2-026 (AID 989); note: nearly all actives have a fitted effect of over 50% in size
# Procedure, shortened: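 Cytotoxicity read as ATP-dependent luminescence (CellTiter-Glo, 30 min room temperature) after 24 h compound treatment at 37 C. LYMP2-026 lymphoblastoid line seeded at 2500 cells/well; AC50 derived by standard Hill equation.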
# [14] = Cell Viability - LYMP1-002 - Assay at 24 hr (AID 993)
# Procedure, shortened: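 qHTS cytotoxicity at 24 h: CellTiter-Glo ATP luminescence in lymphoblastoid line LYMP1-002 incubated with compound at 37 °C. Concentration-response modeled with the Hill equation for AC50; tetraoctylammonium bromide served as positive control.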
# [15] = Cell Viability - LYMP1-002 - Assay at 40 hr (AID 994); note: nearly all actives have a fitted effect of over 60% in size
# Procedure, shortened: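 Cytotoxicity was read as loss of cellular ATP (CellTiter-Glo luminescence) after 40 hr compound exposure at 37 C of 2500 LYMP1-002 lymphoblastoid cells per well. Concentration-response data were fitted with the standard Hill equation to give AC50.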
# [16] = qHTS Assay for Identification of Small Molecule Inducers of Hypoxia Response (AID 2120; active = well fitted curve in the direction sought with a large enough effect in the signal ratio, with a control signal flat, not every such curve was filed as active; the % refers to the signal ratio)
# Procedure, shortened: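 Reporter induction read as the CCF4 blue/green (460nm/530nm) emission ratio after 2.5 h dye loading at room temperature. ME-180 HRE-beta-lactamase cells received titrated compounds for 17 h at 37 degrees Celsius; AC50 values derived.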
# [17] = molecular target: Bile acid receptor (Homo sapiens) (UniProt Q96RI1); assay: qHTS assay for small molecule antagonists of farnesoid X receptor signaling (AID 588526; calls by dose curve)
# Procedure, shortened: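 Concentration-response titrations were fitted to the Hill equation for half-maximal inhibition and maximal response, with data normalised to 50 uM chenodeoxycholic acid and DMSO control wells. Cells: FXR-UAS-bla HEK293T, dialyzed FBS.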
# [18] = molecular target: Glucocorticoid receptor (Homo sapiens) (UniProt P04150); assay: qHTS assay for small molecule agonists of glucocorticoid receptor signaling (AID 588532; active = well fitted curve in the direction sought with a large enough effect in the signal ratio, with a control signal flat; the % refers to the signal ratio); details: HeLa MMTV-bla, beta-lactamase ratio, agonist, 18 h; stronger effect = higher value; percent of dexamethasone control, DMSO zero
# Procedure, shortened: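 Titration series, up to 92 uM, applied to GRE-bla HeLa cells for 18 h at 37 C. Detection by CCF4 FRET substrate after 2 h at RT.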
# [19] = molecular target: Glucocorticoid receptor (Homo sapiens) (UniProt P04150); assay: qHTS assay for small molecule antagonists of glucocorticoid receptor signaling (AID 588533; active = well fitted inhibition curve with a large enough effect in the signal ratio, with a control signal flat, not every such curve was filed as active; the % refers to the signal ratio;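 note: cells stimulated with 2 nM dexamethasone as agonist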)
# Procedure, shortened: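 Antagonist-mode qHTS: compound titrations added to GRE-bla HeLa cells, then dexamethasone 2 nM final; 18 h, 37 C. CCF4 FRET fluorescence normalized to dexamethasone and DMSO; IC50 from Hill fit.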
# [20] = qHTS assay for small molecule antagonists of peroxisome proliferator-activated receptor delta signaling (AID 588535; active = well fitted inhibition curve with a large enough effect in the signal ratio, with a control signal flat, not every such curve was filed as active; the % refers to the signal ratio;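 for max response: cells co-treated with a PPAR-delta agonist as stimulator during compound exposure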); details: HEK293T PPARd-UAS-bla, beta-lactamase FRET ratio, 18 h; 460 nm channel
# Procedure, shortened: (§1)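 Inhibition of PPAR-delta response element-driven beta-lactamase expression is measured in HEK293T cells exposed to a compound titration series for 18 hrs at 37 C. Half-maximal inhibition comes from Hill equation fitting.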
# [21] = molecular target: Peroxisome proliferator-activated receptor delta (Homo sapiens) (UniProt Q03181); assay: as above
# Procedure, shortened: as §1
# [22] = molecular target: Peroxisome proliferator-activated receptor gamma (Homo sapiens) (UniProt P37231); assay: qHTS assay for small molecule agonists of peroxisome proliferator-activated receptor gamma signaling (AID 588536; active = well fitted curve in the direction sought with a large enough effect in the signal ratio, with a control signal flat, not every such curve was filed as active; the % refers to the signal ratio)
# Procedure, shortened: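 Cells were plated and held 6–6.5 h at 37 C, then compounds were added as a titration series. After a further 16 h, CCF4 dye was loaded for 2 h at room temperature and emission at 460/530 nm recorded.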
# Glucocorticoid receptor (Homo sapiens), sequence (P04150 whole entry, looked up): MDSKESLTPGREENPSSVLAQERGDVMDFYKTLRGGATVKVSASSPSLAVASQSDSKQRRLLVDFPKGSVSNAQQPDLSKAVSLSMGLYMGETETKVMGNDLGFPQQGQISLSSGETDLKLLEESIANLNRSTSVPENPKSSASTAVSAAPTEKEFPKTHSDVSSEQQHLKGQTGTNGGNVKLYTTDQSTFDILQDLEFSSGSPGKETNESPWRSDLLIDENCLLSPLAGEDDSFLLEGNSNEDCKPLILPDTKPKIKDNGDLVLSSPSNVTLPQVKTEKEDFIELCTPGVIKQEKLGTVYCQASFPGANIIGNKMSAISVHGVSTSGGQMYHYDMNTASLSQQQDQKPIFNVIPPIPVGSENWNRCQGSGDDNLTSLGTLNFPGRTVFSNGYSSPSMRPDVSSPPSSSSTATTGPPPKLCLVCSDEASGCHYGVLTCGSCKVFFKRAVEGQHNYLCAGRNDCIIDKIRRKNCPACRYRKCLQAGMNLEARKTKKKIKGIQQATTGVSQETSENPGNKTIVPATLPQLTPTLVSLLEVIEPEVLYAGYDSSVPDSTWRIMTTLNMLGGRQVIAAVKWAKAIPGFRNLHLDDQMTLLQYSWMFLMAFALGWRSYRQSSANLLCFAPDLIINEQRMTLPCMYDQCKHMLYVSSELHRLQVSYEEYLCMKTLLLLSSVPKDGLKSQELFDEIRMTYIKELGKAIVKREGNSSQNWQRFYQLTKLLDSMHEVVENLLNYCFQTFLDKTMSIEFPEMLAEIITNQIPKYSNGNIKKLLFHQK
# Peroxisome proliferator-activated receptor gamma (Homo sapiens), sequence (P37231 whole entry, looked up): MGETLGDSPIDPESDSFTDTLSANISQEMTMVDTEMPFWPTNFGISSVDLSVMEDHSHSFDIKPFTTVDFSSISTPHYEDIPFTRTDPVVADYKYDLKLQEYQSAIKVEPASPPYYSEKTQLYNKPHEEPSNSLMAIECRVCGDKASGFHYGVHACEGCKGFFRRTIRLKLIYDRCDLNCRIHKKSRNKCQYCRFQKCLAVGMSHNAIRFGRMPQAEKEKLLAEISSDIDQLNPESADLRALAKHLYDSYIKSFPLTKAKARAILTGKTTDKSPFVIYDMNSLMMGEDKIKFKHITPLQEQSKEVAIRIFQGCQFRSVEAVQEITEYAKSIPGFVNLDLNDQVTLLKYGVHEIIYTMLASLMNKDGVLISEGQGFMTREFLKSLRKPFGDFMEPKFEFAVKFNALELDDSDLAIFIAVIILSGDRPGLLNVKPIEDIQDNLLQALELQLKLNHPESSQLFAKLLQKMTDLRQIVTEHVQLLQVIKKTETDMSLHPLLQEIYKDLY
# Peroxisome proliferator-activated receptor delta (Homo sapiens), sequence (Q03181 whole entry, looked up): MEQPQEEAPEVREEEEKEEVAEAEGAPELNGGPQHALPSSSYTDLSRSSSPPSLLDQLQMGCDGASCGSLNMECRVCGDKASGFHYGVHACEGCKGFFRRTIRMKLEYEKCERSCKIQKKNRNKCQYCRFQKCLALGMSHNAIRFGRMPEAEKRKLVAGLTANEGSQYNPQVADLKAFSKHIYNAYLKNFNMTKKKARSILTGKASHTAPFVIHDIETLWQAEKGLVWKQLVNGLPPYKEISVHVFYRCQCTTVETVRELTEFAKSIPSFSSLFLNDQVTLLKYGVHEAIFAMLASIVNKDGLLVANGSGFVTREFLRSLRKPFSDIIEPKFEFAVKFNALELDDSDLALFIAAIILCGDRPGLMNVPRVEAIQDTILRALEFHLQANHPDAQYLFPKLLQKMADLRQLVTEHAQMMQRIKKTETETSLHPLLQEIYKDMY
# Bile acid receptor (Homo sapiens), sequence (Q96RI1 whole entry, looked up): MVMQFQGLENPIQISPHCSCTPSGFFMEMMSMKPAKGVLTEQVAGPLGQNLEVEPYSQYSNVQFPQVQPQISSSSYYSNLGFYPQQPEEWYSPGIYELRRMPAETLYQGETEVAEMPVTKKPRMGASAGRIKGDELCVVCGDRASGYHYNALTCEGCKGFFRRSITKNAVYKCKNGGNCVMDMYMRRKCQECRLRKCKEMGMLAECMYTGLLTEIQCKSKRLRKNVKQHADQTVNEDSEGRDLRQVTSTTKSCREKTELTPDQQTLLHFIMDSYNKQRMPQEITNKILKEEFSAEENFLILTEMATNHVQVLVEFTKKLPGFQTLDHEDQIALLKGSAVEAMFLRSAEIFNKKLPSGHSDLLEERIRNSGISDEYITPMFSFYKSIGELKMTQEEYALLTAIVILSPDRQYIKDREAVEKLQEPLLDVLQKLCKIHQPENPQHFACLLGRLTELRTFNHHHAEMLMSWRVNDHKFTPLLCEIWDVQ
structure (smiles),measurement,setting,value
O=C(/C=C/c1ccc(O)c(O)c1)O[C@@H](C(=O)O)[C@@H](OC(=O)/C=C/c1ccc(O)c(O)c1)C(=O)O,Potency,[1],inactive
same,Potency,[2],inactive
same,Potency,[3],inactive
same,Potency,[4],inactive
same,Potency,[5],inactive
same,Potency,[6],inactive
same,Potency,[7],inactive
same,Potency,[8],inactive
same,Potency,[9],inactive
same,Potency,[10],inactive
same,Potency,[11],inactive
same,Potency,[12],inactive
same,Potency,[13],inactive
same,Potency,[14],inactive
same,Potency,[15],inactive
same,outcome,[16],inactive
same,outcome,[17],inactive
same,activation,[18],1.43% (inactive)
same,Potency,[19],inactive
same,max response,[20],24.1%
same,Potency,[21],inactive
same,outcome,[22],inactive
